# Source: PubChem BioAssay (EPA / NIEHS)
# Inconclusive results are not listed. Activity calls are given as the source filed them. Rule for the calls, unless noted: active = hit-call score of the fitted dose curve at least 0.9, where 1 is the maximum; inactive = score below 0.9.
# Assays:
# [1] = ATG_NFI_CIS: Attagene CIS-FACTORIAL HepG2 Assay for human Nuclear Factor I (NFI) (AID 2282989); details: HepG2 cis-regulatory reporter, NFI response element transcription; actives raise or lower the signal
# Summary of the method: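 Multiplexed cis-reporter system in human HepG2 cells reports native TF activity as reporter mRNA induction 24 h post-dose. Fragments labelled with 6-FAM, HpaI-digested and resolved by capillary electrophoresis; activity fitted both directions versus DMSO.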
# [2] = molecular target: Myc proto-oncogene protein (Homo sapiens) (UniProt P01106); assay: ATG_Myc_CIS: Attagene CIS-FACTORIAL HepG2 Assay for human Myelocytomatosis (Myc) Proto-Oncogene Transcription Factor (AID 2282990); details: HepG2, Attagene cis-reporter transcription factor activity; actives raise or lower the signal
# Chain of Myc proto-oncogene protein (Homo sapiens) (P01106 whole entry, looked up): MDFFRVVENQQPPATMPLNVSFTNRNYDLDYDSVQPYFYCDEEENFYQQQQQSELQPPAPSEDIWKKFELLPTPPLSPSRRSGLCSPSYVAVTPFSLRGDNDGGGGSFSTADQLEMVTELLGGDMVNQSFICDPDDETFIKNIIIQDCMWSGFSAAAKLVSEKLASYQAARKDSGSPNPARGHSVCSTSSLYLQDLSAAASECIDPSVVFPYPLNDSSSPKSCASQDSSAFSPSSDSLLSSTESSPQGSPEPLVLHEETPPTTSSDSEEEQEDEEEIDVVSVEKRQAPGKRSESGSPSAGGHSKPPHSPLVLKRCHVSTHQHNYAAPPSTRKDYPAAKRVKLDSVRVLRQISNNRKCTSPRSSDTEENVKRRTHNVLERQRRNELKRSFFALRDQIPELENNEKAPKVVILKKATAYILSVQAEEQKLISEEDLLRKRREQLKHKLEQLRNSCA
# Summary of the method: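 HepG2 cells transiently transfected with multiple cis-promoter-driven reporter transcription units, so endogenous TF activity is read. After 24 h compound exposure, reporter mRNA was quantified by RT-PCR, 6-FAM labelling, HpaI digestion and capillary electrophoresis; bidirectional fit versus DMSO.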
# [3] = ATG_NRF2_ARE_CIS: Attagene CIS-FACTORIAL HepG2 Assay for human Nuclear Factor Erythroid 2 Related Factor 2 (NFR2) response to Antioxidant Response Elements (ARE) (AID 2282992); details: HepG2 Attagene ARE/NRF2 reporter, transcription factor activity; actives raise or lower the signal
# Summary of the method: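 Using transiently transfected HepG2 cells exposed for 24 h, reporter mRNA levels were determined by RT-PCR with fluorescent primer extension and capillary electrophoresis, analysed for gain or loss of signal against DMSO.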
# [4] = molecular target: Cellular tumor antigen p53 (Homo sapiens) (UniProt P04637); assay: ATG_p53_CIS: Attagene CIS-FACTORIAL HepG2 Assay for human p53 Transcription Factor (AID 2282994); details: HepG2 p53 cis-element reporter, Attagene mRNA; actives raise or lower the signal
# Chain of Cellular tumor antigen p53 (Homo sapiens) (P04637 whole entry, looked up, the tested form may be a part): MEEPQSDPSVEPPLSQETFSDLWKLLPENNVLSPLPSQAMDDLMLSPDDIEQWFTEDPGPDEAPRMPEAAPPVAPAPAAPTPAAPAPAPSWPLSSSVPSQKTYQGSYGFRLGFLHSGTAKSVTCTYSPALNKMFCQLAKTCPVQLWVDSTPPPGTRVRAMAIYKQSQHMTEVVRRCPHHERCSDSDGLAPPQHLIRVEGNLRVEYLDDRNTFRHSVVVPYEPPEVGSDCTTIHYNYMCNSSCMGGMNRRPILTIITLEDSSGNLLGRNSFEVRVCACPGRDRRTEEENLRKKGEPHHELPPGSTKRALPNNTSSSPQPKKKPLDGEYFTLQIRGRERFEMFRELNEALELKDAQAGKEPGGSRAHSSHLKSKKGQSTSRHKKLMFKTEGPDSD
# Summary of the method: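 In HepG2 cells, reporter transcription units under cis-regulatory promoters were transiently introduced. Following 24 h treatment, RNA was processed to labelled, digested cDNA fragments read by capillary electrophoresis; fitting was bidirectional versus DMSO.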
# [5] = molecular target: human Peroxisome Proliferator-activated Receptor alpha (PPARa), PPARA (gene 5465) (UniProt Q07869); assay: ATG_PPARa_TRANS: Attagene TRANS-FACTORIAL HepG2 Assay for human Peroxisome Proliferator-activated Receptor alpha (PPARa) (AID 2283001; active = hit-call score of the fitted dose curve at least 0.9, where 1 is the maximum)
# Chain of human Peroxisome Proliferator-activated Receptor alpha (PPARa), PPARA (gene 5465) (Q07869 whole entry, looked up, the tested form may be a part): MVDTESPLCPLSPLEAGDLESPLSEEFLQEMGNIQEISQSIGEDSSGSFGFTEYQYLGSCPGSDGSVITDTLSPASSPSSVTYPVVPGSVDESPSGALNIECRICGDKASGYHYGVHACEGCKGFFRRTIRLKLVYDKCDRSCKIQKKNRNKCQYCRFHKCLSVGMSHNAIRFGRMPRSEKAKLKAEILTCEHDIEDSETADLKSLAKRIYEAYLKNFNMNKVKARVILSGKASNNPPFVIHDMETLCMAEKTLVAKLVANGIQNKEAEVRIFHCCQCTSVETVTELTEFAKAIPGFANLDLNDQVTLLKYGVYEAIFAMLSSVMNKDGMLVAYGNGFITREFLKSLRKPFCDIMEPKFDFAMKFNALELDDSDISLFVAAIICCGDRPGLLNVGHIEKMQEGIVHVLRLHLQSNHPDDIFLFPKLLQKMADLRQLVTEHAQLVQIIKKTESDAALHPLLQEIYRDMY
# Summary of the method: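 Exposure: 24 h, transiently transfected HepG2 cells. Endpoint: GAL4-UAS reporter mRNA, RT-PCR with capillary electrophoresis fluorescence. Baseline: DMSO; increases fitted.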
# [6] = molecular target: human Peroxisome Proliferator-activated Receptor delta (PPARd), PPARD (gene 5467) (UniProt Q03181); assay: ATG_PPARd_TRANS: Attagene TRANS-FACTORIAL HepG2 Assay for human Peroxisome Proliferator-activated Receptor delta (PPARd) (AID 2283002; active = hit-call score of the fitted dose curve at least 0.9, where 1 is the maximum)
# Chain of human Peroxisome Proliferator-activated Receptor delta (PPARd), PPARD (gene 5467) (Q03181 whole entry, looked up, the tested form may be a part): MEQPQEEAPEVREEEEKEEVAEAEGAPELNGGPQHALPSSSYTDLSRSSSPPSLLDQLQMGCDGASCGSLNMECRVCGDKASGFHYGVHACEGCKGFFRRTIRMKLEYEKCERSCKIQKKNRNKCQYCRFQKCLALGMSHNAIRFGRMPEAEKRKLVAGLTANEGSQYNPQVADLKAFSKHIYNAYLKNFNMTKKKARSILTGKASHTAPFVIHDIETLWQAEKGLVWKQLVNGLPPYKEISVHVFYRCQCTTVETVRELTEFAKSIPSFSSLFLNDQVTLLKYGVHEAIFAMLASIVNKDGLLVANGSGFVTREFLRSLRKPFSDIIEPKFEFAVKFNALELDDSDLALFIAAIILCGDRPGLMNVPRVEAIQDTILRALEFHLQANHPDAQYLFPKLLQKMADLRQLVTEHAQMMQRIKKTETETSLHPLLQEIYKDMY
# Summary of the method: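 HepG2 cells transiently transfected with multiplexed GAL4-UAS reporter units and exogenous chimeric NR-Gal4 proteins; 24 h compound exposure. Reporter mRNA measured by RT-PCR, 6-FAM labelling, HpaI digestion and capillary electrophoresis; gain of signal versus DMSO.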
# [7] = molecular target: human Retinoic Acid Receptor beta (RARb), RARB (gene 5915) (UniProt P10826); assay: ATG_RARb_TRANS: Attagene TRANS-FACTORIAL HepG2 Assay for human Retinoic Acid Receptor beta (AID 2283004; active = hit-call score of the fitted dose curve at least 0.9, where 1 is the maximum)
# Chain of human Retinoic Acid Receptor beta (RARb), RARB (gene 5915) (P10826 whole entry, looked up, the tested form may be a part): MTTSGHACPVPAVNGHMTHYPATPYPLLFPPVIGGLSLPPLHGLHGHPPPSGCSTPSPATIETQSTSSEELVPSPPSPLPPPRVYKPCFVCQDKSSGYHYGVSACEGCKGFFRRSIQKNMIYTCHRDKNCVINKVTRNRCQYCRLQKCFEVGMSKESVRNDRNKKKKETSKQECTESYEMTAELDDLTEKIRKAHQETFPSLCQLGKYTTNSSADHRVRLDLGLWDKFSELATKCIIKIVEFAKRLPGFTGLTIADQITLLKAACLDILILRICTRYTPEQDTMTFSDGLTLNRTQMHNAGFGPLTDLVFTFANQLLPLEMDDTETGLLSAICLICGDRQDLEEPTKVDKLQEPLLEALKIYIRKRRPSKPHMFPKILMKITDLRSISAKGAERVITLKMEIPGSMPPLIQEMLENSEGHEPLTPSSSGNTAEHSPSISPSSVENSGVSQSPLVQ
# Summary of the method: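 Fluorescent capillary-electrophoresis detection of GAL4-UAS reporter mRNA defines the endpoint, with induction over DMSO-treated wells scored as activity. Transiently transfected human hepatoma HepG2 cells expressing exogenous NR–Gal4 proteins are exposed to test chemicals for 24 h.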
# [8] = molecular target: Retinoic acid receptor alpha (Homo sapiens) (UniProt P10276); assay: ATG_RARa_TRANS: Attagene TRANS-FACTORIAL HepG2 Assay for human Retinoic Acid Receptor alpha (RARa) (AID 2283005; active = hit-call score of the fitted dose curve at least 0.9, where 1 is the maximum)
# Chain of Retinoic acid receptor alpha (Homo sapiens) (P10276 whole entry, looked up, the tested form may be a part): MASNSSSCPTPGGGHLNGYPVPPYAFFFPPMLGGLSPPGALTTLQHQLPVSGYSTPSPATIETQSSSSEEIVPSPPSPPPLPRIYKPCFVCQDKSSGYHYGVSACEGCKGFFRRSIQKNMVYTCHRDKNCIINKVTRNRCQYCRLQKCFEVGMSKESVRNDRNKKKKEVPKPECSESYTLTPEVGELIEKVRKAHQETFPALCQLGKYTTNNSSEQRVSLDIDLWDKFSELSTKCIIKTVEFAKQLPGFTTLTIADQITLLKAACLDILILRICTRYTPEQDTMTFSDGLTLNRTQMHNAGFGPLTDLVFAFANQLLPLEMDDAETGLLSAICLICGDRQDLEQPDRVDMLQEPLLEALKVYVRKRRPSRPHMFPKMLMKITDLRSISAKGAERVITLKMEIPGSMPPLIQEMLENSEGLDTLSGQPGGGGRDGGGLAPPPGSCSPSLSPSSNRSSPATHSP
# Summary of the method: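 HepG2 cells transiently transfected with multiple reporter units expressing chimeric RARα-GAL4 fusion, with GAL4-UAS-driven reporters. After 24 h compound exposure, reporter mRNA induction quantified by RT-PCR and capillary electrophoresis with fluorescent labeling; gain-of-signal fitted relative to DMSO control.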
# [9] = molecular target: Peroxisome proliferator-activated receptor gamma (Homo sapiens) (UniProt P37231); assay: ATG_PPARg_TRANS: Attagene TRANS-FACTORIAL HepG2 Assay for human Peroxisome Proliferator-activated Receptor-gamma (PPARg) (AID 2283007; active = hit-call score of the fitted dose curve at least 0.9, where 1 is the maximum)
# Chain of Peroxisome proliferator-activated receptor gamma (Homo sapiens) (P37231 whole entry, looked up, the tested form may be a part): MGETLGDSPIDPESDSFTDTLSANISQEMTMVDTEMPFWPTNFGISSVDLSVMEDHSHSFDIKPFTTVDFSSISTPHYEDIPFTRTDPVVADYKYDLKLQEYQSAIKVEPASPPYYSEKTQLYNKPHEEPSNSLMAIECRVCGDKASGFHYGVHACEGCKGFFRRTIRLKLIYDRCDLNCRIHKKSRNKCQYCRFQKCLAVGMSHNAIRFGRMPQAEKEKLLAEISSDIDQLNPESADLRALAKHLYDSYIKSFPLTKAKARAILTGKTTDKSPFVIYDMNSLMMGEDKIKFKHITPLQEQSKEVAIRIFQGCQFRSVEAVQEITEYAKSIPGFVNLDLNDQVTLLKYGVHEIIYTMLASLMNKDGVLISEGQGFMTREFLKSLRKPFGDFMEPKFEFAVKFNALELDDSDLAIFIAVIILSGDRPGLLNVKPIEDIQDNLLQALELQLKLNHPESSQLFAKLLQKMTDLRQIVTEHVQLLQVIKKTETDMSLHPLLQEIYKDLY
# Summary of the method: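 Endpoint reflects upward reporter mRNA change versus DMSO controls. Setup: transiently transfected HepG2, GAL4-UAS reporters driven by chimeric NR-Gal4, 24 h incubation, RT-PCR with capillary electrophoresis read-out.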
# [10] = molecular target: Nuclear receptor subfamily 1 group I member 2 (Homo sapiens) (UniProt O75469); assay: ATG_PXR_TRANS: Attagene TRANS-FACTORIAL HepG2 Assay for human Pregnane X Receptor (PXR) (AID 2283008; active = hit-call score of the fitted dose curve at least 0.9, where 1 is the maximum)
# Chain of Nuclear receptor subfamily 1 group I member 2 (Homo sapiens) (O75469 whole entry, looked up, the tested form may be a part): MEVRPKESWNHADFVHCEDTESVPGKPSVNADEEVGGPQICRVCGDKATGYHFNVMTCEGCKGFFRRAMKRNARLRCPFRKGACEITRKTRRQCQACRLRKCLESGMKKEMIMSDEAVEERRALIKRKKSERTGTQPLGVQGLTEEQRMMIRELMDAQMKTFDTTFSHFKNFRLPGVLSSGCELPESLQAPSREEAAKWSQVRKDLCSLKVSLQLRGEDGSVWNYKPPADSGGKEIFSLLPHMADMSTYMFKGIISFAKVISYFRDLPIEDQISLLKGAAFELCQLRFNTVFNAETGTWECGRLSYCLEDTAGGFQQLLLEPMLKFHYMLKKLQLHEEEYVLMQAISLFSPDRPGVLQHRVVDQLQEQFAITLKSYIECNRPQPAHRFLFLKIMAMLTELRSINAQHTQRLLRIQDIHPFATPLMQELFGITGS
# Summary of the method: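 Multiplexed TRANS reporter panel in HepG2; this component tracks PXR-Gal4-driven reporter mRNA after 24 h dosing, measured by RT-PCR with capillary electrophoresis fluorescence, fitted against DMSO.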
# [11] = molecular target: human Retinoic Acid Receptor gamma (RARg), RARG (gene 5916) (UniProt P13631); assay: ATG_RARg_TRANS: Attagene TRANS-FACTORIAL HepG2 Assay for human Retinoic Acid Receptor gamma (RARg) (AID 2283009; active = hit-call score of the fitted dose curve at least 0.9, where 1 is the maximum)
# Chain of human Retinoic Acid Receptor gamma (RARg), RARG (gene 5916) (P13631 whole entry, looked up, the tested form may be a part): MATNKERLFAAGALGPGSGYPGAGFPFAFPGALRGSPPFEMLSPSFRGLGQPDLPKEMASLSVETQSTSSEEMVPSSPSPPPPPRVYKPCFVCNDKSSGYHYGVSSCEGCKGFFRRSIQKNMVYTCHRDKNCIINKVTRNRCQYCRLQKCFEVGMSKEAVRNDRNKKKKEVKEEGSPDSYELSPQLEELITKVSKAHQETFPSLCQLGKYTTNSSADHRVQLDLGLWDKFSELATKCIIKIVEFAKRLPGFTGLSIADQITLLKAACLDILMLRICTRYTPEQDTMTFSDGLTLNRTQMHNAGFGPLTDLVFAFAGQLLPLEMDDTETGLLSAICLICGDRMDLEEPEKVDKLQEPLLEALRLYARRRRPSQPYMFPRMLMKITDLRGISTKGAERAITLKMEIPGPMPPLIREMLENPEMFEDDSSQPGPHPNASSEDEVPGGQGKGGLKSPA
# Summary of the method: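 Gain-of-signal relative to DMSO is reported from fluorescent capillary electrophoresis of RT-PCR reporter products. These came from HepG2 cells expressing transfected RARg-GAL4 chimeras with UAS reporters, harvested 24 h after dosing.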
# [12] = molecular target: human RAR-related Orphan Receptor beta (RORb), RORB (gene 6096) (UniProt Q92753); assay: ATG_RORb_TRANS: Attagene TRANS-FACTORIAL HepG2 Assay for human RAR-related Orphan Receptor beta (RORb) (AID 2283010; active = hit-call score of the fitted dose curve at least 0.9, where 1 is the maximum)
# Chain of human RAR-related Orphan Receptor beta (RORb), RORB (gene 6096) (Q92753 whole entry, looked up, the tested form may be a part): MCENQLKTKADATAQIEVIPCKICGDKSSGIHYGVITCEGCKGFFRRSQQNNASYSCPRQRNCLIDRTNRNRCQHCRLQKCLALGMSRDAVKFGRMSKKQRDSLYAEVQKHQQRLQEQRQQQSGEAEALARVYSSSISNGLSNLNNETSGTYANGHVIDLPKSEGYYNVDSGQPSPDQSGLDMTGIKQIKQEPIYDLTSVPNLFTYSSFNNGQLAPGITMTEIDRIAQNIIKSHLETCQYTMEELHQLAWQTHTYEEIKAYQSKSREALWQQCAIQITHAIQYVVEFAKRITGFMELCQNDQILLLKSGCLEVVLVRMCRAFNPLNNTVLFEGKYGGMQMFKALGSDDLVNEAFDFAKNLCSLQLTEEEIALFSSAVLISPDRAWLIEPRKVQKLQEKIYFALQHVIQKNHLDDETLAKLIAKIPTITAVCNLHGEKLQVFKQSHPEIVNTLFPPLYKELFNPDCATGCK
# Summary of the method: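 Multiplexed transcription-factor reporter assay: HepG2 cells transiently carrying NR-Gal4/GAL4-UAS constructs, 24 h treatment, mRNA quantified by RT-PCR plus capillary electrophoresis fluorescence; activity scored as induction over DMSO.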
# [13] = ATG_Oct_MLP_CIS: Attagene CIS-FACTORIAL HepG2 Assay for human Octamer-Binding Transcription Factor (Oct) (AID 2282993); details: HepG2 Attagene cis-factorial Oct reporter, mRNA; actives raise or lower the signal
# Summary of the method: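 After 24 h compound exposure, transfected HepG2 cells were lysed for total RNA; reporter-specific cDNA was PCR-amplified, fluorescently labelled and sized by capillary electrophoresis. Bidirectional curve fitting used DMSO as baseline.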
# [14] = BSK_3C_TissueFactor: BioMAP Diversity Plus: 3C Assay for Tissue Factor Biomarker Activity (AID 2282997); details: BioMAP 3C HUVEC, tissue factor biomarker readout; actives raise or lower the signal
# Summary of the method: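 In this endothelial system, HUVEC are treated for 24 h and Tissue Factor is assessed by ELISA, normalised to DMSO.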
# [15] = BSK_3C_uPAR: BioMAP Diversity Plus: 3C Assay for Urokinase-type plasminogen activator receptor (uPAR) Biomarker Activity (AID 2282998); details: BioMAP 3C HUVEC, uPAR biomarker ELISA; actives raise or lower the signal
# Summary of the method: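 Values derive from bidirectional curve fitting relative to DMSO, which served as baseline of activity. uPAR was measured by ELISA in human umbilical vein endothelial primary cultures 24 h after compound addition.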
# [16] = BSK_3C_VCAM1: BioMAP Diversity Plus: 3C Assay for Vascular cell adhesion molecule 1 (VCAM1) Biomarker Activity (AID 2282999); details: BioMAP 3C HUVEC, VCAM1 ELISA, cytokine-stimulated; actives raise or lower the signal
# Summary of the method: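 Vascular primary endothelium (human umbilical vein) was exposed to chemicals and assayed 24 h later. VCAM-1 levels came from ELISA, with DMSO serving as baseline for bidirectional fitting.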
# [17] = BSK_4H_Eotaxin3: BioMAP Diversity Plus: 4H Assay for Eotaxin 3 Biomarker Activity (AID 2283000); details: primary human endothelial cells (HUVEC); actives raise or lower the signal;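 note: CCL26 protein level quantified by ELISA in parallel with SRB cytotoxicity check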
# Summary of the method: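 ELISA quantitation of CCL26 (Eotaxin-3) protein from chemically dosed human vascular endothelial cells at 24 h; increases and decreases both scored relative to DMSO-treated baseline.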
# [18] = read-out: Intercellular Adhesion Molecule 1 (ICAM1), ICAM1 (gene 3383); assay: BSK_3C_ICAM1: BioMAP Diversity Plus: 3C Assay for Intercellular Adhesion Molecule 1 (ICAM1) Biomarker Activity (AID 2283003); details: primary human endothelial cells (HUVEC); actives raise or lower the signal
# Summary of the method: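 Using DMSO as baseline, bidirectional curve fitting was applied to ICAM-1 ELISA signals from HUVEC in the 3C system, measured 24 h after compound addition.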
# [19] = BSK_3C_Proliferation: Cell Proliferation Assessment in the BioMAP Diversity Plus: 3C Assay (AID 2283006); details: primary human endothelial cells (HUVEC)
# Summary of the method: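 Measured here: sulforhodamine B (0.1%) staining of TCA-fixed sub-confluent umbilical vein endothelial cultures 48 h post-dosing, absorbance 560 nm. DMSO served as negative control and baseline; both signal gain and loss were modelled.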
smiles,measurement,setting,value
O=[N+]([O-])c1ccc(O)cc1C(F)(F)F,AC50,[1],69.4 µM (active)
same,outcome,[2],inactive
same,AC50,[3],52.8 µM (active)
same,outcome,[4],inactive
same,outcome,[5],inactive
same,outcome,[6],inactive
same,outcome,[7],inactive
same,outcome,[8],inactive
same,AC50,[9],38.7 µM (active)
same,outcome,[10],inactive
same,outcome,[11],inactive
same,outcome,[12],inactive
CN(C)CCOC(C)(c1ccccc1)c1ccccn1 (stereo unspecified),outcome,[1],inactive
same,outcome,[2],inactive
same,outcome,[3],inactive
same,outcome,[13],inactive
same,outcome,[4],inactive
same,outcome,[6],inactive
same,outcome,[10],inactive
same,outcome,[11],inactive
CC/C=C\CC/C=C/CO,outcome,[1],inactive
same,outcome,[2],inactive
same,AC50,[3],48.2 µM (active)
same,outcome,[13],inactive
same,outcome,[5],inactive
same,outcome,[6],inactive
same,AC50,[9],52.9 µM (active)
same,outcome,[10],inactive
CN1CCOCC1,outcome,[1],inactive
same,outcome,[2],inactive
same,outcome,[3],inactive
same,outcome,[13],inactive
same,outcome,[4],inactive
same,outcome,[7],inactive
same,outcome,[8],inactive
same,outcome,[11],inactive
same,outcome,[12],inactive
COCCOCCOCCO,outcome,[1],inactive
same,outcome,[2],inactive
same,outcome,[3],inactive
same,outcome,[13],inactive
same,outcome,[4],inactive
same,outcome,[5],inactive
same,outcome,[12],inactive
CN(c1nccc(=O)[nH]1)C1CCN(c2nc3ccccc3n2Cc2ccc(F)cc2)CC1,outcome,[1],inactive
same,outcome,[2],inactive
same,outcome,[3],inactive
same,outcome,[13],inactive
same,outcome,[14],inactive
same,AC50,[15],1.84 µM (active)
same,outcome,[16],inactive
same,outcome,[17],inactive
same,outcome,[18],inactive
same,outcome,[7],inactive
same,outcome,[8],inactive
same,outcome,[19],inactive
same,outcome,[9],inactive
same,outcome,[10],inactive
same,outcome,[11],inactive
COc1ccccc1[N+](=O)[O-],outcome,[1],inactive
same,outcome,[2],inactive
same,outcome,[3],inactive
same,outcome,[13],inactive
same,outcome,[4],inactive
same,outcome,[10],inactive
Cc1ccc2c(c1)C(=O)OC2=O,outcome,[1],inactive
same,outcome,[2],inactive
same,outcome,[3],inactive
same,outcome,[13],inactive
same,outcome,[4],inactive
same,outcome,[6],inactive
same,outcome,[8],inactive
same,outcome,[9],inactive
same,outcome,[10],inactive
OC[C@H]1O[C@@H](Oc2ccc(O)cc2)[C@H](O)[C@@H](O)[C@@H]1O,outcome,[1],inactive
same,outcome,[2],inactive
same,outcome,[3],inactive
same,outcome,[13],inactive
same,outcome,[4],inactive
same,outcome,[6],inactive
same,outcome,[10],inactive
Nc1ccc2cc(S(=O)(=O)O)cc(O)c2c1N=Nc1ccccc1C(F)(F)F,outcome,[1],inactive
same,outcome,[2],inactive
same,outcome,[3],inactive
same,outcome,[13],inactive
same,outcome,[5],inactive
same,outcome,[6],inactive
same,outcome,[7],inactive
same,outcome,[8],inactive
same,outcome,[9],inactive
same,outcome,[10],inactive
